Records with an inconclusive call do not appear. Where a call stands in place of a potency, no number is given. Activity calls are given as the source filed them. Calls come from the whole dose curve; as a rule, active = well fitted cell-killing curve with a large enough effect in the repeat runs; inconclusive = weak or mixed curves, or effect the other way; inactive = no such curve, though single readings can be large or run the other way.
Experiment: qHTS assay for small molecule activators of the heat shock response signaling pathway - cell viability counter screen (AID 743209); note: nearly all actives have a fitted effect of over 50% in size
Details: HSE-bla HeLa viability, CellTiter-Glo luminescence, 5 h; series mostly up to 62.6 µM
Excerpt: U.S. Tox21 Program National Center for Advancing Translational Sciences [NCATS] NIH Chemical Genomics Center [NCGC] U.S. Environmental Protection Agency [EPA] National Institutes of Environmental Health Sciences [NIEHS] National Toxicology Program [NTP] U.S. Food and Drug Administration [FDA] Tox21 Assay Overview: Various chemicals, environmental and physiological stress conditions may lead to the activation of heat shock response/ unfolded protein response (HSR/UPR). There are three heat shock transcription factors (HSFs) (HSF-1, -2, and -4) mediating transcriptional regulation of the human HSR. To identify the compounds that activate HSR signaling, HSE-bla HeLa cell line (Invitrogen, Carlsbad, CA, USA) containing a beta-lactamase reporter gene under the control of the heat shock response elements was used to screen Tox21 10K compound library. The cytotoxicity of the Tox21 compound library against the HSE-bla HeLa cell line was tested in parallel by measuring the cell viability using CellTiter-Glo assay (Promega, Madison, WI) in the same wells.
Tox21 Assay Protocol Summary: The CellSensor HSE-bla HeLa cells (Invitrogen, Carlsbad, CA, USA) were dispensed at 1500 cells/6uL/well into 1536-well black wall/clear bottom plates using a Multidrop combi (Thermo Fisher Scientific, Waltham, MA) dispenser. After the assay plates were incubated at 37 C and 5% CO2 overnight, 23 nL of compounds dissolved in DMSO, positive controls or DMSO only was transferred to the assay plate by a Pintool station (Kalypsys, San Diego, CA). The plates were incubated at 37 C for 5 h. After 1 uL of LiveBLAzerTM B/G FRET substrate was added using a Flying Reagent Dispenser (FRD, Beckman Coulter, Indianapolis, IN, USA), the plates were incubated at room temperature for 2.5 h, and fluorescence intensity was measured by an Envision plate reader (PerkinElmer, Shelton, CT). For cell viability readout that measures cytotoxicity, 3 ul/well of CellTiter-Glo reagent was added into the assay plates using a FRD. After 30 min incubation at room temperature, the luminescence intensity in the plates was measured using a ViewLux (PerkinElmer) plate reader.
Potency is the fitted concentration of half-maximal effect.

SMILES	Potency
COC(=O)C1=C(C)NC(C)=C(C(=O)OCCc2ccc(N3CCN(C(c4ccccc4)c4ccccc4)CC3)cc2)C1c1cccc([N+](=O)[O-])c1 (stereo not given)	inactive
Oc1ccc(C2(c3ccc(O)cc3)CC3CC2C2CCCC32)cc1 (stereo not given)	52.8 µM (active)
Cc1cc(N)c(S(=O)(=O)O)cc1Cl	inactive
Cc1cc(C2CCCCC2)n(O)c(=O)c1	inactive
COc1cc(-c2ccc(N=C=O)c(OC)c2)ccc1N=C=O	inactive
CSc1ccc(C(=O)c2[nH]c(=O)[nH]c2C)cc1	inactive
O=C1C=CC(=O)N1	20 µM (active)
O=C1c2ccccc2Cc2ccccc21	inactive
CC[C@@]1(O)C(=O)OCc2c1cc1n(c2=O)Cc2c-1nc1ccccc1c2/C=N/OC(C)(C)C	0.473 µM (active)
CSc1ccc2c(c1)C(N1CCN(C)CC1)Cc1ccccc1S2 (stereo not given)	inactive
Cc1onc(-c2ccccc2Cl)c1C(=O)N[C@@H]1C(=O)N2[C@@H]1SC(C)(C)[C@@H]2C(=O)O	inactive
Oc1cccc2cc3cccc(O)c3c(O)c12	inactive
CC1=C(/C=C/C(C)=C/C=C/C(C)=C/C=O)C(C)(C)CCC1	34.5 µM (active)
CSc1ccc(/C=C2/C(C)=C(CC(=O)O)c3cc(F)ccc32)cc1	inactive
CCc1oc2ccccc2c1C(=O)c1cc(Br)c(O)c(Br)c1	inactive
CC[C@H](c1ccc(O)cc1)[C@@H](CC)c1ccc(O)cc1	inactive
CCCCCCCC/C=C/CCCCCCCC1=NCCN1CCO	19.5 µM (active)
CCCC/C=C/CCCCO	inactive
CCc1cc(SCc2sc(-c3ccc(C(F)(F)F)cc3)nc2CN2CCN(c3ccc(OC)cc3)CC2)ccc1OCC(=O)O	24.5 µM (active)
CN1CCN(CCC(=O)N2c3ccccc3Sc3ccc(C(F)(F)F)cc32)CC1	inactive

SMILES	Potency
Cc1cccc2c1cc1ccc3cccc4ccc2c1c34	inactive
CCCCc1oc2ccc(NS(C)(=O)=O)cc2c1C(=O)c1ccc(OCCCN(CCCC)CCCC)cc1	29.8 µM (active)
[Cl][Bi]([Cl])([c]1ccccc1)([c]1ccccc1)[c]1ccccc1	48.7 µM (active)
C/C=C1/C(=O)C[C@H]2[C@@H]3CCC4=CC(=O)CC[C@]4(C)[C@H]3CC[C@]12C	inactive
OCCN1CCN(CC/C=C2/c3ccccc3Sc3ccc(C(F)(F)F)cc32)CC1	inactive
Oc1ccc(N=Nc2ccccc2)cc1	inactive
CN(C)[C@@H]1C(=O)C(C(N)=O)=C(O)[C@@]2(O)C(=O)C3=C(O)c4c(O)ccc(Cl)c4[C@@H](O)[C@H]3C[C@@H]12	inactive
ON=C1CCCC1	inactive
CN(C)[C@@H]1C(=O)C(C(N)=O)=C(O)[C@@]2(O)C(=O)C3=C(O)c4c(O)cccc4C[C@H]3C[C@@H]12	inactive
O=C(OCC1CO1)C1CCCCC1C(=O)OCC1CO1 (stereo not given)	inactive
Fc1ccc([C@@H]2CCNC[C@H]2COc2ccc3c(c2)OCO3)cc1	inactive
COc1ccc(CN2CCN(C(c3ccc(F)cc3)c3ccc(F)cc3)CC2)c(OC)c1OC	inactive
Cc1[nH]cnc1C[C@H]1CCc2c(C)c3ccccc3n2C1=O	inactive
CCCCCCCCCCCCCCCS(=O)(=O)Oc1ccccc1	inactive
O=C(c1ccc(F)cc1)C1CCN(CCn2c(=O)[nH]c3ccccc3c2=O)CC1	inactive
CCCCCCCCCCn1cc[n+](CCCCCCCCCC)c1C	21.9 µM (active)
NNC(=O)c1cccc(C(=O)NN)c1	inactive
C[n+]1ccn(Cc2ccccc2)c1	inactive
COC(=O)c1cc(Cl)ccc1OC	inactive
CCCCCCOC(=O)c1ccc(O)cc1	inactive
